# Laboratory results reported in the supplement of paper PMC10981050.
# Several values for one entry are separate records, joined by “and”; a condition that tells them apart may be missing. Identical values can stand only once. Counter-ions that a name gives are not always drawn.
# Columns and labels:
# Assay in all cases: cell viability relative to vehicle control; higher = less cytotoxic
# Details in all cases: 10 µM
# [1] = tested on: K562
# How it was run: (§1)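 CRISPR-edited mutant clones and isogenic wild-type clones from four leukaemia lines were screened against Selleck bioactive, kinase and epigenetic probe libraries, with identity-inconsistent compounds excluded. Each compound was acoustically dispensed at a single 10 µM dose into 384-well plates holding 2000 cells in 50 µL medium per well. After 48 h the supernatant was removed and CellTiter-Glo luminescence was read. Viability was expressed as percent of the on-plate vehicle control and analysed in Genedata Screener.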
# [2] = tested on: MARIMO
# How it was run: as §1
# [3] = tested on: MOLM14
# How it was run: as §1
# [4] = tested on: OCI-AML2
# How it was run: as §1
SMILES,cell viability ([1]; SRSF2 genotype: SRSF2 P95H/wt),cell viability ([1]; SRSF2 genotype: SRSF2 wt/wt),cell viability ([2]; SRSF2 genotype: SRSF2 P95H/wt),cell viability ([2]; SRSF2 genotype: SRSF2 wt/wt),cell viability ([3]; SRSF2 genotype: SRSF2 P95H/wt),cell viability ([3]; SRSF2 genotype: SRSF2 wt/wt),cell viability ([4]; SRSF2 genotype: P95H/wt),cell viability ([4]; SRSF2 genotype: wt/wt)
NC(=O)c1ccc(I)c([N+](=O)[O-])c1 [Iniparib (BSI-201)],101% and 102%,113%,97.6%,81.1%,98.6%,100%,127%,114%
CC(=O)OCc1ccccc1 [Benzyl acetate],103% and 94.2%,100%,96.5%,105%,97%,107%,98.3%,98.4%
C=CC(=O)Nc1ccc2ncnc(Nc3cccc(Br)c3)c2c1,66% and 72.7%,71.1%,70%,86.8%,61.6%,81.3%,50%,50.9%
CC(=O)c1ccc(NN=C(C(N)=O)C2=NC(C)(C)Cc3ccccc32)cc1,79.9% and 87.9%,86.9%,56.1%,58.1%,15%,14.7%,30.5%,40.5%
C=CC(C)(O)CCC=C(C)C (stereo not given) [Linalool],100% and 105%,107%,101%,105%,103%,104%,109%,97.4%
CC(C)(C)C(O)C(=Cc1ccc(Cl)cc1)n1cncn1 (stereo not given) [Uniconazole],95.8% and 99.3%,96.5%,92.2%,101%,93.9%,105%,93.8%,91.2%
O=C(NC1CCOCC1)c1ccc(-c2cc(-c3c[nH]nc3-c3ccccn3)ccn2)cc1,88.3% and 99.8%,93%,102%,110%,103%,103%,101%,101%
COc1ccnc(C[S+]([O-])c2nc3cc(-n4cccc4)ccc3[nH]2)c1C (stereo not given) [Ilaprazole],90.7% and 95.4%,92.4%,87.3%,105%,99.9%,101%,82.5%,97.3%
CCCN(CCC)CCc1cccc2c1CC(=O)N2 [Ropinirole HCl],98.9% and 97.5%,95.9%,103%,100%,103%,102%,100%,89.4%
Cn1cc(-c2ccc3nnc(Sc4ccc5ncccc5c4)n3n2)cn1,92% and 94.2%,96.6%,90%,101%,98%,99%,98%,94.3%
CCC1(c2c[nH]cn2)Cc2ccccc2C1 [Atipamezole hydrochloride],90.5% and 99.4%,104%,92.4%,99.1%,96.2%,99.7%,98.5%,95.2%
COC(=O)CCSCc1ccc(-c2onc(C)c2NC(=O)OC(C)c2ccccc2Cl)cc1 (stereo not given),94.7% and 94%,94.3%,87.3%,97.7%,90%,94.7%,82.3%,100%
N=C(NOCC(O)CN1CCCCC1)c1cccnc1 (stereo not given),106% and 96.6%,106%,104%,99.2%,108%,101%,97.6%,104%
COC(=O)C1=C(C)NC(C)=C(C(=O)OCCN2CCN(C(c3ccccc3)c3ccccc3)CC2)C1c1cccc([N+](=O)[O-])c1 (stereo not given) [Manidipine dihydrochloride (CV-4093)],60.3% and 62.1%,53.6%,67.1%,68.6%,55.2%,57.7%,42.5%,46.8%
O=C(O)c1ccc(Br)c(O)c1 [4-Bromo-3-hydroxybenzoic acid],105% and 104%,104%,100%,110%,100%,107%,99.3%,108%
NCCCCCN [Cadaverine],104% and 94%,99.5%,100%,101%,95.9%,101%,97.1%,97.7%
O=c1cc(-c2ccc(O)cc2)oc2c([C@@H]3O[C@H](CO)[C@@H](O)[C@H](O)[C@H]3O)c(O)cc(O)c12 [Vitexin],109% and 103%,101%,108%,107%,101%,105%,103%,107%
Cn1cncc1[C@@](N)(c1ccc(Cl)cc1)c1ccc2c(c1)c(-c1cccc(Cl)c1)cc(=O)n2C [Tipifarnib (Zarnestra)],24.9% and 31.7%,34.7%,34.5%,32.9%,29.9%,20.2%,19.9%,26%
COc1cc(Cc2cnc(N)nc2N)cc(OC)c1OC [Trimethoprim],102% and 101%,94.4%,103%,104%,102%,104%,101%,101%
Cc1cc(Nc2cc(CN3CCOCC3)c3nc(C)c(Cc4ccc(Cl)cc4F)n3n2)n[nH]1,88.8% and 88%,84%,73.1%,110%,19.7%,16.5%,34.7%,53%
